IMPase cell inh: cell-permeable inhibitors of inositol monophosphatase (IMPase); CHO-M1 cells, IP1 accumulation, HTRF TR-FRET ratio; inhibition (IP1 accumulation), % at 46.1 µM; P97697; AID 901; 120,000 tested, under 10 active; active = well fitted curve in the direction sought with a large enough effect in the signal ratio, not every such curve was filed as active; inconclusive = small, poorly fitted or top-dose-only effect, or a change in a side signal; inactive = no such curve, though single readings can be large or run the other way; the % refers to the signal ratio;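 also: cells stimulated with carbachol in lithium chloride buffer; plate controls were DMSO basal wells for no effect and reference inhibitor wells for full effect; higher means more IMPase inhibition seen as more IP1 and lower FRET ratio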
Target sequence (P97697 whole entry, looked up): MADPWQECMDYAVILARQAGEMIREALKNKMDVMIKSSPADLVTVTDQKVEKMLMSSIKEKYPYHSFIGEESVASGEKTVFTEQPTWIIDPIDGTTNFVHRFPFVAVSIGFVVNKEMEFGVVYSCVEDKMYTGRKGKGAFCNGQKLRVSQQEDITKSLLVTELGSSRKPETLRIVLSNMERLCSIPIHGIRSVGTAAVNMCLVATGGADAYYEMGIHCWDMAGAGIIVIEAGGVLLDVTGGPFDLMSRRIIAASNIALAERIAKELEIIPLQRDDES
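CHO-M1, 2000 cells/well, cultured 16–30 h; cpd up to 46 uM; carbachol (50 uM solution, stimulation buffer w/ 50 mM LiCl, pH 7.4), 30 min 37C; IP-One TR-FRET, 10 min RT; Ex 320/Em 665, 620; Hill-fit AC50.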
PNC inhibitor: perinucleolar compartment assembly inhibition | PC3M PTB-GFP, PNC prevalence imaging, 16 h; active compounds read low | activity change (PNC), negative = inhibition, % at 10 µM | hit rate 3.1% among 140,000 | AID 2417;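 active = readout at or below -70, meaning at least 70% loss of cells showing the perinucleolar compartment, a nuclear body marking cancer cells; inconclusive = readout between -30 and a set limit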;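 also: plate controls were DMSO wells for no effect and camptothecin positive control wells for full effect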
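Read-out is percentage of cells bearing a perinucleolar compartment, from automated 20x imaging of fixed, Hoechst-stained PC3M PTB-GFP cells. Cells were seeded 4 h, then exposed 16 h to compound (23 nl of library stock) in duplicate plates.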
HPGD block: inhibitors of human 15-hydroxyprostaglandin dehydrogenase (HPGD); P15428; Potency, µM, for inactives: at the highest dose activity change, negative = inhibition, most hits filed as inhibitors; hit rate 4.3% among 150,000; AID 894; purified HPGD, NADH fluorescence kinetic, PGE2 substrate; also: potency is read from the fitted curve at half-maximal effect
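20 nM HPGD preincubated 15 min at room temperature with compound in 50 mM Tris-HCl pH 8, 0.01% Tween 20. Started with 1 mM NAD+ and 30 uM prostaglandin E2; NADH fluorescence (360/450 nm) read 5 times over 30-s intervals, last minus first.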
IMPase Li cell: IMPase inhibition in cells with lithium potentiation. CHO-M1 cells, IP1 TR-FRET (IP-One), carbachol + lithium. Potency, µM (series often up to 59.4 µM), inactives show top-dose activity, negative = IMPase inhibition, actives largely listed as inhibitors. hit rate 0.35% among 210,000. AID 1457; active = well fitted inhibition curve with a large enough effect; inconclusive = small, poorly fitted or top-dose-only effect; inactive = no such curve, though single readings can be large or run the other way;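 also: IP1 builds up when IMPase is blocked and the TR-FRET signal falls; potency is read from the fitted curve at half-maximal effect; plate controls were basal vehicle for no effect and high inhibitor control for full effect; nearly all actives have a fitted effect of over 50% in size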
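IP1 accumulation measured by competitive TR-FRET in lysed CHO-M1 cells after 30 min compound exposure at 37C, with a small lithium addition to potentiate weak responses. Hill-equation AC50 from ratio and donor-channel data.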
ALDH1A1 block: blocks purified human ALDH1A1 activity; Purified ALDH1A1, NADH fluorescence, propionaldehyde substrate; Potency, µM (top dose mostly 75.3 µM), inactives show top-dose activity, negative = inhibition, actives largely listed as inhibitors; hit rate 7.3% among 220,000; AID 1030;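 also: potency is read from the fitted curve at half-maximal effect; plate controls were no enzyme wells and a reference inhibitor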
Target sequence (P00352 whole entry, looked up): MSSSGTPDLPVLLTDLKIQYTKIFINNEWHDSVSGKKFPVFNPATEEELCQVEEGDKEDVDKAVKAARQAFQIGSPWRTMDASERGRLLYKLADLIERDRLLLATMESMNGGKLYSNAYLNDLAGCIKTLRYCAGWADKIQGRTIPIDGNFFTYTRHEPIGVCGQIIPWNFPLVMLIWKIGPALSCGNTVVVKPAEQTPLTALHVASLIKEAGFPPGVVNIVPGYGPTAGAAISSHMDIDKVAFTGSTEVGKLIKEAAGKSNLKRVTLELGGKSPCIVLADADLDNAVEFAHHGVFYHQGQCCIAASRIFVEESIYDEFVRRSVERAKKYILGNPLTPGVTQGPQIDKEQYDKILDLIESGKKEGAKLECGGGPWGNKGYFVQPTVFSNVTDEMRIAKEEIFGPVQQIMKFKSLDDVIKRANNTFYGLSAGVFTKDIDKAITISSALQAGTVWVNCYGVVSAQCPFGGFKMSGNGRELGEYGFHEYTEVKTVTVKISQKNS
The depositor's hits bear a star; [ ] = another dose, or the depositor's remark. This is a sample that favours compounds with a hit; in the whole collection about 11% have one here. Unless noted, calls follow the shape of the dose curve; as a rule, active = well fitted inhibition curve with a large enough effect (not every such curve was filed as active); inconclusive = small, poorly fitted or top-dose-only effect, or another doubt; inactive = no such curve, though single readings can be large or run the other way. Unless noted, % is scaled to controls: 0 for no effect and ±100 for the full control effect.

How did COc1ccc(NC(=O)c2c(NC(=O)CNCc3ccco3)sc3c2CCC3)cc1 do in these assays?
IMPase cell inh: 13; PNC inhibitor: -9; HPGD block: -17%; IMPase Li cell: 16%[38.3 µM]; ALDH1A1 block: inconclusive

How did COCCn1c(-c2ccco2)csc1=Nc1cccnc1 do in these assays?
IMPase cell inh: -4; PNC inhibitor: -14; HPGD block: -17%; IMPase Li cell: 19%[38.3 µM]; ALDH1A1 block: inconclusive

How did S=C(Nc1ccccc1)N1N=CCC1c1ccccc1 (centres undefined) do in these assays?
IMPase cell inh: 5; PNC inhibitor: 38; HPGD block: 0%; IMPase Li cell: 4%[38.3 µM]; ALDH1A1 block: inconclusive

What do the screens show for `COC(=O)[C@@H]1C[C@@]2(O)[C@@H](O)[C@@H](O)[C@@H](O)C[C@H]2N1CC1CC1`?
HPGD block: -1%; IMPase Li cell: -2%; ALDH1A1 block: 1%

What do the screens show for `CC(=O)c1cccc(NC(=O)c2ccc(S(=O)(=O)N3CCCCC3)cc2)c1`?
IMPase cell inh: 0; PNC inhibitor: 6; HPGD block: -7%; IMPase Li cell: 12%[38.3 µM]; ALDH1A1 block: 22µM*

What do the screens show for `CCn1c(=O)c([N+](=O)[O-])c(NCC(O)c2ccccc2)c2ccccc21` (centres undefined)?
PNC inhibitor: inconclusive; HPGD block: 16µM*; IMPase Li cell: 0%; ALDH1A1 block: inconclusive

Results for CCOc1ccc2nc(NS(C)(=O)=O)sc2c1 ?
IMPase cell inh: -10; PNC inhibitor: 26; HPGD block: 28µM*; IMPase Li cell: 22%[38.3 µM]; ALDH1A1 block: inconclusive

What do the screens show for `COc1ccc2c(c1)O[C@H](c1ccc3c(c1)OCO3)[C@@H](OC(=O)N[C@H]1CCCc3ccccc31)C2=O`?
PNC inhibitor: inconclusive; HPGD block: 1%; IMPase Li cell: 4%; ALDH1A1 block: 12%

How did CCOC(=O)CCSc1nc(C)c2ccccc2n1 do in these assays?
IMPase cell inh: 6; PNC inhibitor: -29; HPGD block: -18%; IMPase Li cell: 41%[38.3 µM]; ALDH1A1 block: 6%

How did O=C(Nc1ccc(-c2nnc3n2CCCCC3)cc1)c1cc2ccccc2o1 do in these assays?
PNC inhibitor: -7; HPGD block: 2.2µM*; IMPase Li cell: -2%; ALDH1A1 block: -1%

Results for CCC(C)NC(=O)c1sc2nc(C)c(C(=O)Nc3ccc(C)cc3C)c(-c3ccc(NC(C)=O)cc3)c2c1N (centres undefined) ?
IMPase cell inh: 6

What do the screens show for `COc1ccc(NC(=O)NC2CCN(C(C)C)CC2)c(OC)c1`?
IMPase cell inh: -7; PNC inhibitor: -80*; HPGD block: -8%; IMPase Li cell: 21%[38.3 µM]; ALDH1A1 block: 9%

What do the screens show for `CCOC(=O)c1cnc(-c2ccccc2)nc1N1CCOCC1`?
IMPase Li cell: -7%; ALDH1A1 block: -4%

Results for CC(C)Cc1nc2oc3c(N4CCN(CCO)CC4)ncnc3c2c2c1CCCC2 ?
IMPase cell inh: -2; PNC inhibitor: inconclusive; HPGD block: -11%; IMPase Li cell: 52%[38.3 µM]; ALDH1A1 block: 7.9µM*

Results for Cc1ccc(S(=O)(=O)N2CCC(C(=O)NNC(=O)C3CC3)CC2)cc1Cl ?
IMPase Li cell: 1%; ALDH1A1 block: 1%

Results for O=S(=O)(c1ccccc1)c1ncc(C(F)(F)F)cc1O ?
IMPase Li cell: -2%; ALDH1A1 block: inconclusive

What do the screens show for `FC(F)(F)c1cnc(Oc2ccc(-c3nnco3)cc2)c(Cl)c1`?
IMPase cell inh: 8; PNC inhibitor: -30; HPGD block: 11µM*; IMPase Li cell: 22%[38.3 µM]; ALDH1A1 block: -3%

How did O=C(Nc1cccc(F)c1)N1CC[C@@]2(CCCN(C(=O)c3ccncc3)C2)C1 do in these assays?
HPGD block: 1%; IMPase Li cell: 9%; ALDH1A1 block: 15%

What do the screens show for `COC(=O)[C@@H]1[C@H](CCc2ccccc2)NC(=O)N(Cc2ccccc2)[C@@H]1C`?
HPGD block: -8%; IMPase Li cell: 8%; ALDH1A1 block: -8%[13.5 µM]

What do the screens show for `CCOC(=O)c1sc(=S)n(C)c1NC(=O)c1ccc(F)cc1`?
IMPase cell inh: 7; PNC inhibitor: 68; HPGD block: 7.9µM*; IMPase Li cell: 3%; ALDH1A1 block: 2.5µM*

What do the screens show for `COc1ccccc1CNC(=O)/C=C/c1ccc(Br)o1`?
IMPase Li cell: 0%; ALDH1A1 block: 13µM*

Results for COc1ccc(-c2nnc(SCC(=O)NCCc3ccc(OC)c(OC)c3)nc2-c2ccc(OC)cc2)cc1 ?
IMPase cell inh: -4

Results for CCN(CC)S(=O)(=O)c1ccc2oc(C(=O)N3CCCCCC3)c(C)c2c1 ?
IMPase cell inh: 2; PNC inhibitor: 25; HPGD block: 7.1µM*; IMPase Li cell: 15%[38.3 µM]; ALDH1A1 block: 13µM*

How did N#C/C(=C\c1ccc(-c2ccc(S(=O)(=O)N3CCOCC3)cc2)o1)C(=O)NC1CC1 do in these assays?
PNC inhibitor: -17; HPGD block: 14µM*; IMPase Li cell: 5%; ALDH1A1 block: inconclusive

What do the screens show for `CC(C)=NOC[C@@H](O)[C@@H]1O[C@@H]2OC(C)(C)O[C@@H]2[C@H]1O`?
ALDH1A1 block: 9%[13.5 µM]

Results for Cn1c(=O)[nH]c(=O)c2c1nc(SCCO)n2CC(O)COc1ccccc1 (centres undefined) ?
IMPase Li cell: -6%; ALDH1A1 block: 3%

Results for Cc1ccc(C)c2[nH]c(=O)c(CN(Cc3ccco3)S(=O)(=O)c3ccc4c(c3)OCCO4)cc12 ?
IMPase cell inh: 11; PNC inhibitor: inconclusive; HPGD block: -12%; IMPase Li cell: 38%[38.3 µM]; ALDH1A1 block: inconclusive

How did CN(C)/C=C/C(=O)c1cccc(C(F)(F)F)c1 do in these assays?
IMPase Li cell: 19%; ALDH1A1 block: inconclusive

How did CCOC(=O)C1CCCN(C2CC(=O)N(c3ccc(C(C)C)cc3)C2=O)C1 (centres undefined) do in these assays?
IMPase Li cell: 1%; ALDH1A1 block: 10µM*

What do the screens show for `O=c1c(-c2ccc(F)cc2)nc2cnc(Nc3ccccc3)nc2n1Cc1cccs1`?
HPGD block: -3%; IMPase Li cell: -10%; ALDH1A1 block: 192%

What do the screens show for `CCOC(=O)CC1COCCN1Cc1cn(C)nc1-c1ccccc1F` (centres undefined)?
IMPase Li cell: 3%; ALDH1A1 block: 10µM*

Results for COc1cccc(S(=O)(=O)Nc2cccc(C(=O)N3CCCCCC3)c2)c1 ?
PNC inhibitor: -2; HPGD block: -14%; IMPase Li cell: -3%; ALDH1A1 block: 14µM*

Results for CC(C(=O)Nc1ccccc1-c1ccccc1)N1CCCCC1 (centres undefined) ?
IMPase cell inh: 10; PNC inhibitor: 9; HPGD block: -17%; IMPase Li cell: 23%[38.3 µM]; ALDH1A1 block: 20µM*
